According to PubChem BioAssay (EPA / NIEHS):
Calls of active or inactive are those of the source. Rule for the calls: active = hit-call score of the fitted dose curve at least 0.9, where 1 is the maximum; inactive = score below 0.9.

Tests used:
[1] = read-out: Monocyte Chemoattractant Protein-1 (MCP1), CCL2 (gene 6347); assay: BSK_LPS_MCP1: BioMAP Diversity Plus: LPS Assay for Monocyte Chemoattractant Protein-1 (MCP1) Biomarker Activity (AID 2283081); settings: primary human HUVEC with PBMC; actives raise or lower the signal;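 for AC50: secreted MCP-1 protein quantified by ELISA in culture supernatant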
Procedure, shortened: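 Human endothelial–PBMC co-cultures were dosed with chemical, then LPS-driven MCP-1 levels were quantified by ELISA at 24 h. Activity in either direction was fitted versus DMSO negative control.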

[2] = BSK_LPS_PGE2: BioMAP Diversity Plus: LPS Assay for Prostaglandin E2 (PGE2) Biomarker Activity (AID 2283082); settings: primary human HUVEC with PBMC; actives raise or lower the signal;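 for AC50: secreted prostaglandin E2 measured by ELISA in LPS-stimulated co-culture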
Procedure, shortened: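 ELISA read-out of PGE2 from human umbilical vein endothelial cells co-cultured with peripheral blood mononuclear cells under LPS, 24 h post-dose. Gain or loss of signal scored relative to DMSO baseline.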

[3] = read-out: Macrophage colony-stimulating factor (MCSF), CSF1 (gene 1435); assay: BSK_LPS_MCSF: BioMAP Diversity Plus: LPS Assay for Macrophage colony-stimulating factor (MCSF) Biomarker Activity (AID 2283083); settings: primary human HUVEC with PBMC; actives raise or lower the signal
Procedure, shortened: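 ELISA readout of M-CSF after 24 h compound exposure in a human endothelial/PBMC co-culture. Activity, in either direction, is fitted relative to DMSO vehicle.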

[4] = read-out: Tissue Factor, F3 (gene 2152); assay: BSK_LPS_TissueFactor: BioMAP Diversity Plus: LPS Assay for Tissue Factor Biomarker Activity (AID 2283084); settings: primary human HUVEC with PBMC; actives raise or lower the signal
Procedure, shortened: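 ELISA signal for cell-surface Tissue Factor (CD142) was read 24 h after compound dosing of an LPS-stimulated human endothelial–PBMC primary co-culture. Gain or loss of signal was scored relative to DMSO.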

[5] = read-out: Tumor necrosis factor (Homo sapiens) (UniProt P01375); assay: BSK_LPS_TNFa: BioMAP Diversity Plus: LPS Assay for Tumour Necrosis Factor alpha (TNFa) Biomarker Activity (AID 2283085); settings: primary human HUVEC with PBMC; actives raise or lower the signal;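 for AC50: TNFa protein level quantified by ELISA in the co-culture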
Procedure, shortened: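 HUVEC/PBMC co-culture, LPS-stimulated; 24 h post-dose; TNFa by ELISA; gain or loss of signal fitted bidirectionally vs DMSO baseline.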

[6] = read-out: Vascular cell adhesion molecule 1 (VCAM1), VCAM1 (gene 7412); assay: BSK_LPS_VCAM1: BioMAP Diversity Plus: LPS Assay for Vascular cell adhesion molecule 1 (VCAM1) Biomarker Activity (AID 2283086); settings: primary human HUVEC with PBMC; actives raise or lower the signal
Procedure, shortened: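 ELISA read-out of VCAM-1 at 24 h post-dosing in an LPS-driven HUVEC/PBMC primary human co-culture; gain or loss of signal fitted bidirectionally against DMSO baseline. Cytotoxicity tracked in parallel cultures by SRB total-protein staining.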

[7] = read-out: CD38, CD38 (gene 952); assay: BSK_SAg_CD38: BioMAP Diversity Plus: SAg Assay for CD38 Biomarker Activity (AID 2283087); settings: primary human HUVEC with PBMC; actives raise or lower the signal
Procedure, shortened: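 Measures CD38 on a human endothelial/PBMC co-culture driven by SEB and TSST-1, 24 h after compound exposure, using ELISA with fluorescence detection; DMSO defines baseline for bidirectional curve fitting.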

[8] = read-out: CD40, CD40 (gene 958); assay: BSK_SAg_CD40: BioMAP Diversity Plus: SAg Assay for CD40 Biomarker Activity (AID 2283088); settings: primary human HUVEC with PBMC; actives raise or lower the signal
Procedure, shortened: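 Compounds were dosed onto a human primary endothelial–PBMC co-culture, and after 24 h CD40 was quantified by ELISA using a fluorescence signal. Activity in either direction was fitted relative to DMSO.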

[9] = read-out: CD69, CD69 (gene 969); assay: BSK_SAg_CD69: BioMAP Diversity Plus: SAg Assay for CD69 Biomarker Activity (AID 2283089); settings: primary human HUVEC with PBMC; actives raise or lower the signal;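 for AC50: cell surface CD69 protein quantified by ELISA with fluorescence detection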
Procedure, shortened: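 Values derive from bidirectional fitting relative to DMSO vehicle. Cells: umbilical vein endothelium plus peripheral blood mononuclear cells, treated 24 h before fluorescent ELISA for CD69.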

[10] = read-out: Monocyte Chemoattractant Protein-1 (MCP1), CCL2 (gene 6347); assay: BSK_SAg_MCP1: BioMAP Diversity Plus: SAg Assay for Monocyte Chemoattractant Protein-1 (MCP1) Biomarker Activity (AID 2283090); settings: primary human HUVEC with PBMC; actives raise or lower the signal
Procedure, shortened: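 Values derive from bidirectional fitting of ELISA-measured MCP1 against DMSO controls. Readings were taken 24 h after dosing human vascular endothelial cells co-cultured with peripheral blood mononuclear cells under superantigen stimulation.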

[11] = read-out: E-selectin (Homo sapiens) (UniProt P16581); assay: BSK_SAg_Eselectin: BioMAP Diversity Plus: SAg Assay for Eselectin Biomarker Activity (AID 2283091); settings: primary human HUVEC with PBMC; actives raise or lower the signal
Procedure, shortened: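 Co-culture: HUVEC + PBMC. Dose compound; 24 h. ELISA for E-selectin. Bidirectional fit vs DMSO.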

[12] = read-out: Monokine induced gamma interferon (MIG), CXCL9 (gene 4283); assay: BSK_SAg_MIG: BioMAP Diversity Plus: SAg Assay for Monokine induced gamma interferon (MIG) Biomarker Activity (AID 2283092); settings: primary human HUVEC with PBMC; actives raise or lower the signal
Procedure, shortened: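 Values reflect bidirectional fitting of ELISA-measured MIG against DMSO vehicle, taken 24 h after dosing of a co-culture of human umbilical vein endothelial cells and peripheral blood mononuclear cells.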

[13] = BSK_SAg_PBMCCytotoxicity: PBMC Cytotoxicity Assessment in the BioMAP Diversity Plus: SAg Assay (AID 2283093); settings: primary human HUVEC with PBMC;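 note: fitted both ways against DMSO so a hit may be loss or gain of signal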;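 for AC50: PBMC superantigen activated with SEB plus TSST-1 one hour after compound addition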
Procedure, shortened: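 PBMC viability by Alamar Blue reduction, fluorescence read at 546/580 nm after 6 h dye exposure. Cells were dosed 1 h before SEB plus TSST-1 activation (20 ng/mL final each), then held 90 h; endothelial/PBMC human co-culture.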

[14] = read-out: Interleukin-8 (IL8), CXCL8 (gene 3576); assay: BSK_SAg_IL8: BioMAP Diversity Plus: SAg Assay for Interleukin-8 (IL8) Biomarker Activity (AID 2283094); settings: primary human HUVEC with PBMC; actives raise or lower the signal
Procedure, shortened: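 HUVEC/PBMC co-culture, 24 h post-dose; IL-8 by ELISA. Gain or loss of signal fitted bidirectionally vs DMSO baseline.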

[15] = BSK_SAg_Proliferation: Cell Proliferation Assessment in the BioMAP Diversity Plus: SAg Assay (AID 2283095); settings: primary human HUVEC with PBMC;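 note: relative cell number as total protein by SRB absorbance in sub-confluent culture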
Procedure, shortened: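 HUVEC/PBMC co-culture, 96-well. TCA-fixed (10%), 0.1% SRB stain, A560 at 96 h. Protein content used as viability readout; bidirectional fitting vs DMSO control.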

[16] = BSK_SAg_SRB: Viability Assessment in the BioMAP Diversity Plus: SAg Assay (AID 2283096); settings: primary human HUVEC with PBMC;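 note: cells read one day after compound addition; hits may be either gain or loss of signal compared with DMSO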
Procedure, shortened: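 Compounds were added to a human vascular co-culture of umbilical vein endothelium and PBMC. After 24 h, parallel cultures were fixed with 10% TCA, stained with 0.1% sulforhodamine B and read at 560 nm. Gain or loss of signal was fitted relative to DMSO.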

Measured: AC50

Sequence of Tumor necrosis factor (Homo sapiens) (P01375 whole entry, looked up): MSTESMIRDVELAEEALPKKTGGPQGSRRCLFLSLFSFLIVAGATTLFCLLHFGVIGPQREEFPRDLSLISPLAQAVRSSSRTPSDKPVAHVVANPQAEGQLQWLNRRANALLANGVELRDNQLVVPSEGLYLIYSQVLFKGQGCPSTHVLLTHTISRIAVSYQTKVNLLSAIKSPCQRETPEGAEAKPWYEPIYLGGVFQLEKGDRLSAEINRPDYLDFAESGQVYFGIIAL
Sequence of E-selectin (Homo sapiens) (P16581 whole entry, looked up): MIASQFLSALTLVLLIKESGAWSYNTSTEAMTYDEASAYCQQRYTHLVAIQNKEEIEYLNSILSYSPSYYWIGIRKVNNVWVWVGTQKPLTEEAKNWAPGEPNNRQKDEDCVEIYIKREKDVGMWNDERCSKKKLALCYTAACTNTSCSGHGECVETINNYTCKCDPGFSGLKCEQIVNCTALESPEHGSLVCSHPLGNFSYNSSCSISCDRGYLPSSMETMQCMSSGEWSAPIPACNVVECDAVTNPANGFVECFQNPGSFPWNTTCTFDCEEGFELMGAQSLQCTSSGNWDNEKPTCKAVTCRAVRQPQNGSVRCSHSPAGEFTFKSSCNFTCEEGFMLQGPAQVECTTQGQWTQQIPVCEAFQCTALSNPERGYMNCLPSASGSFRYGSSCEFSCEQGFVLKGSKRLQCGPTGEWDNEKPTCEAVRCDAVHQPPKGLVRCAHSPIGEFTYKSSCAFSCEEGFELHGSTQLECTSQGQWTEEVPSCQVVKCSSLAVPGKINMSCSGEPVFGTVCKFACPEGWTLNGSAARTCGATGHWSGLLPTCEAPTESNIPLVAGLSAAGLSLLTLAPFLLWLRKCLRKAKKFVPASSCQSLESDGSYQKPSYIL

CC(C)COC(=O)c1ccccc1C(=O)OCC(C)C
active: [2] 9.78 µM | [6] 20 µM | [9] 20 µM | [11] 20 µM | [13] 37 µM | [15] 30.3 µM
inactive: all other assays above

ClC1=C(Cl)[C@]2(Cl)[C@H]3[C@H]([C@@H]4C=C[C@H]3C4)[C@@]1(Cl)C2(Cl)Cl
active: [1] 36.8 µM | [3] 31.6 µM | [4] 31.2 µM | [5] 31.5 µM | [6] 29.8 µM | [7] 16.8 µM | [8] 27.9 µM | [9] 27.5 µM | [10] 31.3 µM | [11] 32.7 µM | [13] 15.4 µM | [14] 30.9 µM | [15] 15 µM | [16] 25.8 µM
inactive: [2]

CCCCCOC(=O)c1ccccc1C(=O)OCCCCC
inactive: [1] | [4] | [10] | [13]
active: [2] 17.7 µM | [3] 26.5 µM | [5] 20 µM | [6] 20 µM | [7] 31.6 µM | [8] 24.8 µM | [9] 20 µM | [11] 32.4 µM | [14] 30.8 µM | [15] 31.9 µM | [16] 32.4 µM

O=P(OCCCl)(OCCCl)OCCCl
inactive: all assays above

CN(C)C(=O)Nc1ccc(Cl)cc1
active: [15] 20 µM
not listed: [12]
inactive: all other assays above

CCOc1cccc(C2(N3CCN(c4ccccc4)CC3)CCC(C)CC2)c1 (configuration not stated)
not listed: [7]
inactive: all other assays above

Clc1ccc(C(c2ccc(Cl)cc2)C(Cl)Cl)cc1
active: [1] 35.2 µM | [2] 28.5 µM | [3] 25.6 µM | [4] 37.8 µM | [5] 31.7 µM | [6] 30.5 µM | [7] 29.3 µM | [8] 26.2 µM | [9] 29.9 µM | [10] 34.2 µM | [11] 28.9 µM | [12] 35.6 µM | [13] 14.3 µM | [14] 29 µM | [15] 11.4 µM | [16] 29.5 µM

c1ccc2c(c1)-c1cccc3cccc-2c13
active: [5] 4.36 µM | [8] 31.2 µM | [11] 31.6 µM | [14] 32.2 µM | [16] 29.5 µM
inactive: all other assays above

Clc1ccc(Cl)c(Cl)c1
inactive: all assays above

CNC(=O)Oc1cccc2c1OC(C)(C)C2
not listed: [12]
inactive: all other assays above

C=CCc1ccc2c(c1)OCO2
inactive: all assays above

CC(C)(OOC(C)(C)c1ccccc1)c1ccccc1
active: [1] 30.4 µM | [3] 32.5 µM | [5] 31.7 µM | [6] 30.7 µM | [7] 33.5 µM | [8] 31 µM | [9] 31.6 µM | [10] 33 µM | [11] 37 µM | [12] 31.3 µM | [13] 27 µM | [14] 30.2 µM | [15] 16.4 µM | [16] 32.7 µM
inactive: [2] | [4]

Cc1ccc(N=C=O)cc1N=C=O
active: [15] 10.5 µM
not listed: [7]
inactive: all other assays above

O=C(Nc1ccccc1)c1ccccc1I
not listed: [1]
inactive: all other assays above

[As]#[In]
not listed: [1]
inactive: all other assays above
